From PubChem BioAssay (NCI)
About 79,000 compounds went through this panel and 15% of them were active in at least one assay; those are over-represented in the sample as a whole. The source made the active and inactive calls. Rule as the data show it: active = growth inhibition above about 70%; inactive = the rest.

Assays:
[1] = NCI Yeast Anticancer Drug Screen. Data for the rad50 strain (AID 155);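 also: 0% = growth of vehicle-only cultures of the same strain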; conditions: S. cerevisiae rad50 strain growth inhibition, hits give high values
How it was run: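 Yeast carrying a defined DNA repair defect were exposed to test compounds, and growth was compared with vehicle-treated controls to give percent inhibition.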

[2] = NCI Yeast Anticancer Drug Screen. Data for the mec2-1 strain (AID 157); conditions: S. cerevisiae mec2-1 strain, hits give high values
How it was run: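 Yeast mec2-1 mutant treated with compound. Readout: growth inhibition vs vehicle controls.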

[3] = NCI Yeast Anticancer Drug Screen. Data for the sgs1 mgt1 strain (AID 161);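 also: 0% = growth of cultures given vehicle only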; conditions: S. cerevisiae sgs1 mgt1 strain, hits give high values
How it was run: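 Test agents were incubated with a DNA-repair-mutant yeast strain. Growth was then read and compared against vehicle-treated controls.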

[4] = NCI Yeast Anticancer Drug Screen. Data for the cln2 rad14 strain (AID 165);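 also: 0% = growth equal to vehicle treated cultures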; conditions: S. cerevisiae cln2 rad14 strain, hits give high values
How it was run: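 cln2 rad14 yeast strain; compound exposure; growth inhibition read vs vehicle controls.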

[5] = NCI Yeast Anticancer Drug Screen. Data for the bub3 strain (AID 167); conditions: S. cerevisiae bub3 mutant strain, hits give high values
How it was run: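 Compounds were applied to a genetically altered yeast strain carrying a cell-cycle control defect. Growth inhibition was scored against vehicle-treated controls.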

[6] = NCI Yeast Anticancer Drug Screen. Data for the mlh1 rad18 strain (AID 175); conditions: S. cerevisiae mlh1 rad18 strain growth inhibition, hits give high values
How it was run: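 Yeast w/ defined DNA-repair lesions; compound exposure; growth vs vehicle controls → % inhibition.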

[7] = at 5.0 µM (retest, dose inferred, filed as 0.5)
[8] = at 50.0 µM (retest, dose inferred, filed as 5.0)

Measured: growth inhibition

CS(=O)(=O)OCCN(CCOS(C)(=O)=O)c1ccc(C=Nc2ccc(-c3csc(-c4ccc(Br)cc4)n3)cc2)c(Cl)c1
inactive: [1]; [7] 0% | [2]; [7] -4% | [2]; [8] 51% | [2]; at 50.0 µM 56.2% | [3]; [7] 1% | [4]; [7] -10% | [4]; [8] 68% | [4]; at 50.0 µM 46.3% | [5]; [7] 3% | [6]; [7] 0%
active: [1]; [8] 71% | [1]; at 50.0 µM 71.7% | [3]; [8] 83% | [3]; at 50.0 µM 92.3% | [5]; [8] 87% | [5]; at 50.0 µM 80.1% | [6]; [8] 76% | [6]; at 50.0 µM 90.7%

CCCCCOC(=O)C(C)SC#N (stereo not given)
inactive: [1]; [7] 12% | [1]; [8] 45% | [1]; at 50.0 µM 42.2% | [2]; [7] -13% | [2]; [8] 54% | [2]; at 50.0 µM 47.9% | [3]; [7] 4% | [3]; at 50.0 µM 66.7% | [4]; [7] 6% | [4]; [8] 29% | [5]; [7] 9% | [5]; [8] 52% | [5]; at 50.0 µM 54.9% | [6]; [7] 19% | [6]; [8] 44%
active: [3]; [8] 80% | [4]; at 50.0 µM 92.3% | [6]; at 50.0 µM 73.8%

CN(C)CCCC(C#N)(CCCN(C)C)c1ccccc1
inactive: [1]; [7] 15% | [1]; [8] -2% | [1]; at 50.0 µM 15% | [2]; [7] -1% | [2]; [8] 5% | [2]; at 50.0 µM -2.05% | [3]; [7] 6% | [3]; [8] 0% | [3]; at 50.0 µM 10.6% | [4]; [7] -2% | [4]; [8] 6% | [4]; at 50.0 µM -51.6% | [5]; [7] -3% | [5]; [8] -1% | [5]; at 50.0 µM -18.5% | [6]; [7] -3% | [6]; [8] 8% | [6]; at 50.0 µM 31.4%

CCN(CC)C(C)(C)C(=O)/C=C/c1ccc(Cl)c(Cl)c1
inactive: [1]; [7] 13% | [2]; [7] 3% | [3]; [7] 6% | [4]; [7] -8% | [4]; at 50.0 µM 47.9% | [5]; [7] 5% | [6]; [7] 0%
active: [1]; [8] 97% | [1]; at 50.0 µM 92.7% | [2]; [8] 97% | [2]; at 50.0 µM 99.2% | [3]; [8] 97% | [3]; at 50.0 µM 82.7% | [4]; [8] 96% | [5]; [8] 98% | [5]; at 50.0 µM 96% | [6]; [8] 95% | [6]; at 50.0 µM 95%

O=CC(O)CN1CCCC1 (stereo not given)
active: [3]; at 50.0 µM 87.7% | [4]; at 50.0 µM 96.8% | [6]; at 50.0 µM 92.9%
inactive: [1]; [7] -2% | [1]; [8] 11% | [1]; at 50.0 µM 49.6% | [2]; [7] 0% | [2]; [8] 14% | [2]; at 50.0 µM 53.2% | [3]; [7] 2% | [3]; [8] 8% | [4]; [7] -4% | [4]; [8] 6% | [5]; [7] -4% | [5]; [8] 25% | [5]; at 50.0 µM 12.7% | [6]; [7] 1% | [6]; [8] 16%

CCC(=O)N(CCC(C)C)c1ccccc1
inactive: [1]; [7] 3% | [1]; [8] 7% | [1]; at 50.0 µM 11.8% | [2]; [7] -2% | [2]; [8] 2% | [2]; at 50.0 µM -2.15% | [3]; [7] 0% | [3]; [8] 1% | [3]; at 50.0 µM -8.65% | [4]; [7] 3% | [4]; [8] 4% | [4]; at 50.0 µM 41.1% | [5]; [7] 3% | [5]; [8] -11% | [5]; at 50.0 µM -18.6% | [6]; [7] 3% | [6]; [8] 2% | [6]; at 50.0 µM -11.9%

CNc1ccc2c(c1)Cc1ccccc1-2
inactive: [1]; [7] 36% | [2]; [7] 3% | [2]; [8] 64% | [3]; [7] 56% | [4]; [7] 2% | [5]; [7] -7% | [5]; [8] 45% | [6]; [7] 26%
active: [1]; [8] 92% | [1]; at 50.0 µM 97.3% | [2]; at 50.0 µM 91.8% | [3]; [8] 86% | [3]; at 50.0 µM 96.9% | [4]; [8] 79% | [4]; at 50.0 µM 92.8% | [5]; at 50.0 µM 77.2% | [6]; [8] 92% | [6]; at 50.0 µM 97.2%

Nc1ccc2c(c1)[nH]c(=O)c1cc(Cl)c(Cl)cc12
inactive: [2]; [7] 27% | [2]; [8] 60% | [2]; at 50.0 µM 40.4% | [3]; [7] 49% | [4]; [7] 63% | [4]; at 50.0 µM 13.1% | [5]; [7] -1% | [5]; at 50.0 µM 9.65% | [6]; [7] 53%
active: [1]; [7] 87% | [1]; [8] 94% | [1]; at 50.0 µM 96.3% | [3]; [8] 70% | [3]; at 50.0 µM 78.2% | [4]; [8] 77% | [5]; [8] 84% | [6]; [8] 85% | [6]; at 50.0 µM 92.9%

NC(=O)C1CCN(N=Nc2c(-c3ccccc3)n[nH]c2-c2ccccc2)CC1
active: [1]; [7] 79% | [1]; [8] 99% | [1]; at 50.0 µM 99.4% | [2]; [7] 99% | [2]; [8] 100% | [2]; at 50.0 µM 99.5% | [3]; [7] 99% | [3]; [8] 100% | [3]; at 50.0 µM 99.5% | [4]; [7] 99% | [4]; [8] 99% | [4]; at 50.0 µM 99.3% | [5]; [7] 99% | [5]; [8] 99% | [5]; at 50.0 µM 99.5% | [6]; [7] 99% | [6]; [8] 99% | [6]; at 50.0 µM 99.2%

OC1CCCCC1Cc1ccc(Cl)cc1 (stereo not given)
active: [1]; at 50.0 µM 90.5% | [2]; at 50.0 µM 93.8% | [4]; at 50.0 µM 90% | [5]; [8] 97% | [5]; at 50.0 µM 98.8% | [6]; at 50.0 µM 93.4%
inactive: [1]; [7] -2% | [1]; [8] 56% | [2]; [7] 4% | [2]; [8] 26% | [3]; [7] 4% | [3]; [8] 31% | [3]; at 50.0 µM 65.3% | [4]; [7] -2% | [4]; [8] 30% | [5]; [7] 32% | [6]; [7] -2% | [6]; [8] 45%
